An excerpt weighted towards active compounds, which were near 3.3% of everything screened.
Bead autofluor – compound fluorescence in toxin protease inhibitor counterscreen | 3.1% of 360,000 active | compound autofluorescence counterscreen, microsphere flow cytometry; active compounds read high | fluorescence intensity (no concentration beside the values); in the data active = fluorescence intensity above about 16000; inconclusive = no clear call, values can overlap the other calls
BoNT-A LC inh2 – blocks Botulinum neurotoxin A light chain protease; multiplex microsphere protease substrate cleavage, flow cytometry; 0.17% of 360,000 active; inhibition, % at 10 µM; also: plate controls were buffer without enzyme for full effect and enzyme alone for no effect
Anthrax LF inh2 – blocks Bacillus anthracis lethal factor protease; multiplex microsphere protease cleavage assay, LF; P15917; inhibition, % at 10 µM; AID 588501; 0.12% of 360,000 active; also: plate controls were buffer without enzyme for full effect and enzyme alone for no effect
Target sequence (P15917 whole entry, looked up): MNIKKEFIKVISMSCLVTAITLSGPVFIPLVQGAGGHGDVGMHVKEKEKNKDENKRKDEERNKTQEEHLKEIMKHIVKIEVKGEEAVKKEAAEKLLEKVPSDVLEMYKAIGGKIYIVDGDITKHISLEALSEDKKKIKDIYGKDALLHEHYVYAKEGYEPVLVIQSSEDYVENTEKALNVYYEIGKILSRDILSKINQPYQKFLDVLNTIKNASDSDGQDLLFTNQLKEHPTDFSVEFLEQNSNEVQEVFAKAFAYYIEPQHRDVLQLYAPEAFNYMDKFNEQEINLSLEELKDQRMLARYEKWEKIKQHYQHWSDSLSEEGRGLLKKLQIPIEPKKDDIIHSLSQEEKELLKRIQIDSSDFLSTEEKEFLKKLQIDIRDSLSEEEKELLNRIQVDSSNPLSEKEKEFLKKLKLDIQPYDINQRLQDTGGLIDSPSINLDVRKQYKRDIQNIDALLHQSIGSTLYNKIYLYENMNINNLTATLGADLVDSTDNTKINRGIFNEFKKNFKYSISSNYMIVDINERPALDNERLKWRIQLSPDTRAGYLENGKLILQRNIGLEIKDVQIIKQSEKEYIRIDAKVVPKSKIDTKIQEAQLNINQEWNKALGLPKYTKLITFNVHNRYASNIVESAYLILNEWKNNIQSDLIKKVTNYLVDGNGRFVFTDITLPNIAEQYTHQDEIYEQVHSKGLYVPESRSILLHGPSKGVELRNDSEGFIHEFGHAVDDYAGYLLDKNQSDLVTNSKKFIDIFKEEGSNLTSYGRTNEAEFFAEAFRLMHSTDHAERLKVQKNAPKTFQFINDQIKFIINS
PriA SSB inh – inhibitors of Klebsiella pneumoniae PriA binding to SSB C-terminal tail. AlphaScreen SSBct-PriA binding, biotinylated peptide. inhibition, % at 33 µM. 0.6% of 430,000 active; in the data active = inhibition mostly above about 37%, no sharp cut-off; inactive = mostly below about 20%;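 also: plate controls were negative control peptide for no effect and reference peptide for full effect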
BoNT-F LC inh – BoNT F light chain protease inhibition. 0.22% of 360,000 active. Multiplex microsphere protease cleavage assay, flow cytometry. AID 588497. inhibition, % at 10 µM; in the data active = inhibition above about 35%, passing the limit was not always enough; inconclusive = no clear call, values can overlap the other calls; also: plate controls were buffer without enzyme for full effect and enzyme alone for no effect
MazF activator – increases E. coli MazEF RNase cleavage of RNA; 0.32% of 350,000 active; P0AE70; activation, % at 20 µM; AID 504720; FAM/BHQ RNA-DNA oligo cleavage fluorescence, 5 h; in the data active = activation above about 50%
* marks the source's active call; other numbers are inactive results; ? = inconclusive; · = no result given; ! = not confirmed by another sample. Rule as the data show it, unless noted: active = inhibition above about 30%; inconclusive = no clear call, values can overlap the other calls; inactive = below that.

SMILES	Bead autofluor	BoNT-A LC inh2	Anthrax LF inh2	PriA SSB inh	BoNT-F LC inh	MazF activator
CCOC(=O)c1sc(N)c(C(=O)OCC)c1COC(=O)C1CC(=O)N(Cc2ccco2)C1 (centres undefined)	?	-0.1	-0.7	3.9	2.7	-0.2
CN(C)CCN(C(=O)c1ccc(C(=O)c2ccccc2)cc1)c1nc2cc3c(cc2s1)OCCO3	5191	0.4	-0.2	48.5*	9.0	-0.8
N#Cc1nccnc1OC1CCN(S(=O)(=O)C2CCCCC2)C1 (centres undefined)	·	·	·	-15.0	·	·
CCC(c1nc2ccccc2c(=O)n1CCN1CCOCC1)N1C(=O)c2ccccc2C1=O (centres undefined)	20159*	-0.7	-4.3	-21.6	-3.3	-0.3
O=C1CCCC(=O)N1CCS(=O)(=O)N1CCN(Cc2ccccc2)CC1	·	·	·	-3.0	·	·
OC(COC12CC3CC(CC(C3)C1)C2)Cn1cnc2ccccc21 (centres undefined)	·	·	·	16.0	·	·
CN(C)CCCN1c2ccccc2Sc2ccc(Cl)cc21	5253	-0.2	-8.5	28.9	-6.7	17.1
O=C(NCc1ccccc1)NNC(=O)c1cccn(Cc2cccc(Cl)c2)c1=O	·	·	·	-13.0	·	·
Cc1ccc(C(=O)Cn2cnc3c(cnn3C3CCS(=O)(=O)C3)c2=O)c(C)c1 (centres undefined)	·	·	·	1.0	·	·
CCOC(=O)c1c(N)sc(C(=O)N(C)C)c1CN1CCOCC1	20070*	0.2	0.1	-22.1	1.3	-1.9
Oc1ccc(CSc2ccccc2)c2cccnc12	·	·	·	88.4*	·	·
O=C(CCc1ccccc1)Nc1cnc(N2CCCC2)nc1	·	·	·	-10.0	·	·
Cc1cc(C(=O)N2CCC(C)CC2)on1	4430	1.1	3.0	-3.6	-1.0	8.4
Cc1ccc(O)c(C2=Nc3ccccc3N=C(c3ccco3)C2)c1	3005	0.3	-1.1	-11.3	-3.5	81.8*
Cc1ccc(CNC(=O)c2sc3nc4c(c(C(F)(F)F)c3c2N)CCC4)cc1	24632*	?	1.2	-5.9	-0.8	-22.4
CC(C)Oc1ccc(OCCNC2CCCC2)cc1	20103*	1.7	0.1	1.8	1.3	7.7
CCc1ccc(-c2ccc3nnc(CCC(=O)NCc4ccc(F)c(Cl)c4)n3n2)cc1	·	·	·	-7.0	·	·
COc1ccc(-c2cc3nc(C4CCN(C(=O)OC(C)(C)C)CC4)c(C(=O)O)cn3n2)cc1	22638*	1.0	0.2	-9.3	3.7	-0.6
Cc1ccnc(N/C=C(\C#N)c2nc(-c3cccc(Br)c3)cs2)c1	8599	55.7*	39.4*	-3.6	38.7*	-217.1
CC(C)Sc1nc2ccccc2n1CC(=O)NCc1ccc2c(c1)OCO2	22521*	?	-0.9	7.8	2.7	2.5
COc1ccc(OCCn2cc(/C=C(\C#N)C(=O)NCc3ccco3)c3ccccc32)cc1	1882	-0.2	0.2	-1.7	0.5	8.8
COc1ccc(C(=O)Nc2cc(C)nn2C)cc1	·	·	·	2.0	·	·
Cc1cc(NC(=O)CCCC(=O)N(CC(=O)NCCc2ccccc2)Cc2ccc(F)cc2)no1	20415*	-2.8	-4.8	-11.5	-4.0	-4.7
Cc1ccc(N=Cc2ccc[nH]2)c(O)c1	21732*	?	-9.2	9.0	-4.2	-0.3
CCCN(CCC)C(C(=O)Nc1cccc(OC)c1)c1ccccc1 (centres undefined)	22137*	1.9	-4.4	-14.3	2.6	0.0
SMILES	Bead autofluor	BoNT-A LC inh2	Anthrax LF inh2	PriA SSB inh	BoNT-F LC inh	MazF activator
COc1ccc(C(=O)Nc2ccccc2C(=O)Nc2ccccc2)cc1	3569	-0.4	-2.4	·	-5.7	8.4
COCCCNC(=O)CCCn1c(=O)[nH]c2ccccc2c1=O	4262	-0.6	-2.5	-5.4	-13.1	4.3
CCN=C1S/C(=C\c2cc(OCC)c(O)cc2Br)C(=O)N1CC	6185	6.8	30.2*	-12.1	72.5*	-13.9
COc1ccc(S(=O)(=O)Nc2cccc(C(=O)O)c2)cc1OC	·	·	·	-5.0	·	·
COc1ccnc(CSC(N)=Nc2ccc(F)cc2)c1	3962	0.2	1.1	45.7*	-9.5	0.4
Cc1nc2ccc(NC(=O)c3cccnc3)cc2c(=O)n1-c1ccc(Cl)cc1	·	·	·	-13.0	·	·
COc1ccc(C(OC(=O)c2c(C)noc2C)C(=O)NC2CCCC2)cc1 (centres undefined)	19678*	-0.3	-0.5	-4.9	-1.2	9.4
CN1CCN(C(=S)c2cn(CCOc3ccccc3F)c3ccccc23)CC1	4336	-1.1	0.9	39.3*	-0.5	4.0
COc1ccccc1-c1nnc(SCC(O)=C(C#N)c2nc3ccccc3[nH]2)n1C1CCCCC1	·	·	·	5.3	·	·
COc1ccc(-c2noc(CCC(=O)NCc3cccnc3)n2)cc1	23172*	-0.9	1.1	-11.9	-4.4	-1.0
CNc1ccc(C=C2C=Cc3ccccc32)cc1	3650	-0.3	-9.7	4.1	-9.0	8.9
S=C(NN=C(c1ccccc1)c1ccccn1)N(Cc1ccccn1)Cc1ccccn1	3806	51.4*	43.0*	74.4*	42.5*	2.3
CCCCOc1ccc(Cl)cc1CSc1nnc(CC)n1N	24086*	-4.1	-4.0	5.0	-6.1	-3.6
CC1CCCC/C1=N\NS(=O)(=O)c1ccc(Br)cc1 (centres undefined)	4031	1.4	-2.8	·	6.1	78.3*
Cc1cc(C(=O)Nc2nc(C(=O)NCCOc3ccc(F)cc3)co2)no1	·	·	·	0.0	·	·
Cc1ccccc1OCC(=O)NCCSC1CCOCC1	·	·	·	5.0	·	·
Cn1c(=O)[nH]c(=O)c2c1nc(Br)n2CCSc1nc2ccccc2o1	22279*	?	-0.4	-8.3	1.5	-0.2
CCCCn1c(=O)[nH]c(=O)c2c1nc(-c1ccc(OC(F)F)c(OC)c1)n2C	5569	0.7	-1.6	-5.9	3.1	71.4*
COc1cc(OC)c(-c2nc3cnccc3n2C)cc1OC	16895*	?	-0.8	-25.1	-4.7	2.6
CCCCN1C(=O)/C(=C2\SC(N3CCCCC3)=NC2=O)c2ccccc21	23186*	?	-6.3	35.1	-3.0	6.8
Brc1ccc2nc(-n3nnc4ccccc43)nc(-c3ccccc3)c2c1	·	·	·	-15.0	·	·
CCOC(=O)c1cnc(-n2nc(C)cc2C)nc1N(C)C	22817*	0.4	-1.0	13.8	1.6	1.4
O=C(c1ccccn1)N1CCN(S(=O)(=O)c2ccccc2)CC1	4157	0.8	-2.0	-1.4	0.5	3.5
Cc1cccc2cc(/C=C3\N=C(c4ccccc4)OC3=O)c(N3CCOCC3)nc12	3098	124.0*	65.1*	21.6	40.7*	-74.9
O=C(Cn1cnc2cc([N+](=O)[O-])ccc2c1=O)Nc1ccc2c(c1)CCC2	3267	0.1	-0.4	-12.6	-6.9	6.5
COc1ccc(NS(=O)(=O)c2cc(-c3nnnn3C)ccc2OC)cc1	18825*	6.5	-14.5	-0.6	9.6	3.2
COc1ccccc1OCCNC1CCCC1	21707*	0.4	2.7	-1.8	1.9	-5.2
COc1ccccc1CNC(=O)C(=O)NCC(c1ccc(F)cc1)N1CCN(C)CC1 (centres undefined)	·	·	·	-22.0	·	·
O=C(NCCCN1CCOCC1)C(=O)c1c[nH]c2ccccc12	3874	-3.2	9.6	-3.1	-6.4	2.1
Cc1ccc(S(=O)(=O)NN=C2CCC(C(C)(C)C)CC2)cc1[N+](=O)[O-] (centres undefined)	1901	0.9	0.2	-11.0	-3.0	115.0*

Screening data as filed in PubChem BioAssay.
